Screens as filed in PubChem BioAssay.
Compounds with a hit are over-represented: about 3.4% of the library has one in this group of screens.
NRP1-CendR mod – alters CendR peptide binding to human NRP-1. actives 0.85% (n = 360,000). inhibition, % at 25 µM. FAM-RPARPAR peptide binding to NRP-1, fluorescence polarization. O14786;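 active = inhibition or corrected inhibition above about 18%, plus a signal ratio from 0.5 to 1.5, limit read from the data, passing the limit was not always enough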
sPLA2-III inh – Blocks human group III sPLA2 activity; AID 743126; Q9NZ20; actives 0.56% (n = 370,000); QFRET BODIPY PC-A2 liposome hydrolysis, fluorescence; inhibition, % at 12.2 µM;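 active = inhibition above mean plus 3 SD of compounds lying within the high and low control bounds, cut at about 19% in these data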;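 note: 0% = median of test compound wells and 100% = no enzyme DMSO wells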
ADAM10 inh – ADAM10 inhibition, QFRET primary screen | O14672 | recombinant ADAM10, EDANS/DABCYL FRET peptide cleavage, 3 h | inhibition, % at 7 µM | actives 0.62% (n = 370,000) | AID 720582;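 active = inhibition above a per-campaign cutoff equal to the mean of compounds falling between control-based bounds plus 3 SD, cut at about 20% in these data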;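 note: 0% = DMSO wells while the 100% control is not disclosed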
proKLK7 act – proKLK7 (human) activation, primary screen. P49862. activation, % at 7 µM. purified proKLK7, EDANS-DABCYL substrate fluorescence; 100% is mature enzyme control, 0% vehicle. actives 0.9% (n = 370,000);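 active = activation above the mean of all tested compounds plus 3 SD, computed per campaign excluding outliers beyond control limits, cut at about 13% in these data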
ADAM17 inh – inhibitors of human ADAM17; P78536; recombinant ADAM17, EDANS/DABCYL FRET peptide cleavage; inhibition, % at 6.95 µM; actives 0.83% (n = 370,000); AID 720648;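 active = inhibition above the mean of compounds lying between control limits plus 3 SD, set per campaign, cut at about 8.5% in these data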;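 note: 0% = DMSO-only wells as the low control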
ADAM10 counter – ADAM10 inhibition, counter-screen for ADAM17 exosite hits. recombinant ADAM10, EDANS/DABCYL FRET peptide cleavage, 3 h. actives 47% (n = 2,900). AID 743256. shares compounds with ADAM17 inh. inhibition, % at 6.95 µM;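 active = mean inhibition over the triplicate runs exceeds the activity threshold set in the earlier primary screen, cut at about 20% in these data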;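 note: 0% = DMSO wells and 100% = marimastat wells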
ADAM17 confirm – human ADAM17 inhibition, confirmation; shares compounds with ADAM17 inh; recombinant ADAM17, EDANS/DABCYL QFRET peptide cleavage; inhibition, % at 6.95 µM; actives 65% (n = 2,900);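 active = mean inhibition across replicates above the hit cutoff set in the primary screen, cut at about 8.5% in these data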;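 note: 0% = DMSO wells and 100% = marimastat wells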
* = called active by the depositor; . = not tested or not shown.

SMILES | NRP1-CendR mod | sPLA2-III inh | ADAM10 inh | proKLK7 act | ADAM17 inh | ADAM10 counter | ADAM17 confirm
O=S(=O)(c1cccc2ccccc12)N1CCCCC1 | 10 | -1 | 1 | 0 | 2 | . | .
O=[N+]([O-])c1cc(Cl)c(O)c2ncccc12 | 4 | -12 | 15 | 0 | 10* | 20 | 11*
Nc1nc2cc3c(cc2cc1C(=O)NCCc1c[nH]c2ccccc12)OCO3 | . | -42 | -240 | -1 | -76 | . | .
CCN(Cc1cn(Cc2ccccc2)nn1)S(=O)(=O)c1ccc(N2CCCC2)cc1Br | . | -10 | 4 | 1 | 3 | . | .
COCCNC[C@@]12CO[C@H](c3ccc(Cl)cc3)N1[C@@H](c1ccc(Cl)cc1)SC2 | . | -10 | 13 | . | 5 | . | .
C[C@H](O)[C@@H]1C(=O)N2CCc3c([nH]c4cccc(-c5ccccc5)c34)[C@@H]2C[C@@H]1N(C)C(=O)C1CCCCC1 | . | -8 | -45 | -1 | -13 | . | .
O=[N+]([O-])c1ccc(Cn2ccc3ccc(-c4ccc5ccn(Cc6ccccc6)c5c4)cc32)cc1 | . | 9 | -7 | -1 | -5 | . | .
Cc1ccc(CN2CCCCC(NC(=O)c3cccc(C(F)(F)F)c3)C2=O)cc1 (centres undefined) | . | -3 | 3 | 0 | 2 | . | .
CCCCN1C(=O)C(O)=C(C(C)=O)C1c1ccc(OC)cc1OC (centres undefined) | 0 | -1 | 8 | 0 | 10* | 0 | 1
COc1cc2cc(Br)cc(Br)c2nc1C | -19 | 3 | 13 | 0 | 10* | 21* | 13*
CN(C)S(=O)(=O)c1cccc(NC(=O)c2ccc(COc3ccccc3)cc2)c1 | 2 | -18 | 18 | 0 | 9.6* | 24* | 14*
O=C1c2ccccc2-c2onc3ccc(NCc4ccco4)c1c23 | 128 | . | . | . | . | . | .
COc1cccc(OC(C)CCN2CCC(C(O)(c3ccccc3)c3ccccc3)CC2)c1 (centres undefined) | . | -17 | 0 | 0 | -1 | . | .
CCNC(=O)O/N=C(\C)c1sc(-c2ccc(Cl)cc2)nc1C | 14 | -23 | 12 | 0 | 9.8* | 7 | 8
CC(=O)N1c2ccc(S(=O)(=O)N3CCC(C(=O)Nc4cccc(C(F)(F)F)c4)CC3)cc2CC1C (centres undefined) | 5 | -31 | 11 | 0 | 10* | 12 | 9.4*
N#Cc1c(-c2ccccc2)c(-c2ccccc2)nn(CC(=O)NNC(=O)Nc2ccccc2)c1=O | -31 | -51 | -24 | 0 | -2 | . | .
O=C(Nc1cccc([N+](=O)[O-])c1)Nc1ccc2c(c1)OCCO2 | -7 | -20 | 12 | 0 | 8.9* | 12 | 8
COc1ccc(C2c3[nH]c4ccccc4c3C[C@H]3C(=O)N(C4CCN(Cc5ccccc5)CC4)CC(=O)N23)c(OC)c1 (some centres undefined) | 8 | -18 | 16 | 0 | 5 | . | .
CCN(C(=O)C1=COCCO1)c1nc2c(C)cccc2s1 | 7 | -9 | 5 | 0 | 9.3* | -2 | 3
Cn1cc(C(=O)c2ccc(Cl)cc2Cl)cc1C(=O)N/N=C(\N)COc1ccc(F)cc1 | 19 | -1 | 4 | -1 | 2 | . | .
CN(C)S(=O)(=O)Oc1cccc(C(=O)Nc2ccc(Cl)c(Cl)c2)c1 | 2 | -49 | 1 | 0 | 9.2* | 35* | 20*
O=C(Nc1ccc(F)cc1)c1ccccc1Oc1ccc(C(F)(F)F)cc1[N+](=O)[O-] | 4 | -20 | 17 | 1 | 11* | 23* | 12*
O=C(/C=C/c1ccccc1O)c1ccc(Cl)cc1 | 3 | -12 | 19 | 0 | 10.0* | 14 | 9.4*
COC(=O)[C@H](CC(C)C)N(CCc1cn(Cc2ccc(C)cc2)nn1)S(=O)(=O)c1ccccc1Br | . | -12 | 12 | 1 | 6 | . | .
CCN1C(=O)c2cccc3c(NC(=O)c4ccc5c(c4)OCCO5)ccc1c23 | -99 | 0 | 8 | 0 | 9.5* | -9 | 0
SMILES | NRP1-CendR mod | sPLA2-III inh | ADAM10 inh | proKLK7 act | ADAM17 inh | ADAM10 counter | ADAM17 confirm
CC1Oc2ccccc2N(CC(=O)Nc2ccc3c(c2)OCCO3)C1=O (centres undefined) | -1 | 0 | 10 | -1 | 10.0* | -6 | -1
O=C(COc1cccc2ccccc12)Nc1cc(Cl)ccc1C(=O)O | -23 | -44 | 4 | 0 | 13* | 7 | 6
O=C(OCc1cn(Cc2ccccc2Cl)nn1)N1CCOCC1 | . | 7 | 8 | 1 | 1 | . | .
CCN1C(=O)c2cccc3c(NC(=O)c4ccccc4)ccc1c23 | -6 | 1 | -7 | 0 | -2 | . | .
O=C(Cn1c(-c2cncs2)nc2ccccc21)NCc1cccs1 | . | 6 | -10 | 0 | -6 | . | .
Cc1[nH]c2ccc(C(=O)NCCCN(C)C3CCCCC3)cc2c1C | 6 | -7 | 0 | 1 | 8.7* | -49 | -10
COC(=O)c1c(-c2cccc3ccccc23)csc1NC(=O)Cc1ccc(OC)c(OC)c1 | -5 | -1 | 17 | -1 | 10* | 14 | 10*
COC(=O)[C@]12C[C@H](CC(=O)N3CCSCC3)C(=O)N(CCc3ccc(OC)c(OC)c3)C1=C[C@H](C1CCCC1)O[C@@H]2C | . | 4 | -6 | 0 | -2 | . | .
CCCCOCC1CN(CCCC)S(=O)(=O)c2c(cccc2Sc2ccc(SC)cc2)O1 (centres undefined) | . | -4 | 4 | 0 | 3 | . | .
COc1ccc(CCN(Cc2cccs2)S(=O)(=O)c2ccc(F)cc2)cc1OC | . | -10 | 19 | 0 | 15* | 10 | 7
CCC(C)c1ccc(NC(=O)CSc2nnc(-c3cccc(C)c3)n2C)cc1 (centres undefined) | . | 1 | 4 | -1 | 2 | . | .
CN(C)S(=O)(=O)Oc1cccc(C(=O)Nc2cccc(Cl)c2)c1 | 3 | -41 | 9 | 0 | 7 | . | .
N#Cc1ccc(C(=O)NCC2CCN(C(=O)C(=O)c3cccs3)CC2)cc1 | . | 15 | -2 | 0 | -1 | . | .
COc1cc(NC(=O)c2ccccc2)c(C)cc1NC(=O)CSc1nnc(-c2ccco2)n1Cc1ccco1 | . | -14 | 0 | 1 | 3 | . | .
COc1cc(C=C(c2nc3ccccc3s2)c2nc3ccccc3s2)ccc1O | -41 | -46 | 18 | 0 | 9.6* | 20* | 14*
CN(c1ccc(OCc2ccc([N+](=O)[O-])cc2)cc1)S(=O)(=O)c1ccccc1 | -4 | -9 | 15 | -1 | 9.3* | 17 | 13*
CC(C)(C)OC(=O)NCCCC[C@H](NC(=O)c1nc[nH]c1C(=O)NC1CCN(C(=O)OC(C)(C)C)CC1)C(=O)OC(C)(C)C | 25 | -12 | 17 | 1 | 8.9* | -10 | 3
